{
  "source": "PubChem BioAssay (NCI)",
  "note": "The panel holds about 79,000 compounds, 15% with a hit somewhere; the sample as a whole holds those more often. Values without a mark were called inactive. Calls of active or inactive are those of the source. Rule as the data show it: active = growth inhibition above about 70%; inactive = the rest.",
  "data": [
    {"assay": "NCI Yeast Anticancer Drug Screen. Data for the mlh1 rad18 strain (AID 175)", "conditions": "S. cerevisiae mlh1 rad18 strain growth inhibition; at 50.0 µM (retest, dose inferred, filed as 5.0); hits give high values", "procedure,_shortened": "(§1)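 Steps: expose repair-defective yeast to compound; measure growth; express inhibition against vehicle-treated controls.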", "values": [
      {"compound": "ClCCOCCOc1c(Cl)cc(Cl)c(Cl)c1Cl", "growth inhibition": "26%"},
      {"compound": "Cc1ccc(S(=O)(=O)C(=S)Sc2ccccc2)cc1", "growth inhibition": "92% (active)"},
      {"compound": "CCC(C)(C)c1ccc(OCCO)c([N+](=O)[O-])c1", "growth inhibition": "90% (active)"},
      {"compound": "CCCCCCC(C)S(=O)(=O)c1ccc(C)cc1", "note": "(stereo unspecified)", "growth inhibition": "47%"},
      {"compound": "O=C1N(Cc2ccccc2)CC1(c1ccccc1)C1CCCCC1O", "note": "(stereo unspecified)", "growth inhibition": "93% (active)"},
      {"compound": "COc1cc2c(oc(=O)c3cc(C)cc(OC)c32)c2c(C3OC(C)C(O)C(C)(O)C3O)ccc(O)c12", "note": "(stereo unspecified)", "growth inhibition": "96% (active)"},
      {"compound": "CCc1cc(C)cc(NC(=O)OC2CCCCC2C)c1", "note": "(stereo unspecified)", "growth inhibition": "72% (active)"},
      {"compound": "Cc1cc(Nc2ccc(N=Nc3ccc(O)c4ncccc34)cc2)nc(C)n1", "growth inhibition": "37%"},
      {"compound": "Oc1ccc(C2SC(c3ccc(O)cc3)SC(c3ccc(O)cc3)S2)cc1", "note": "(stereo unspecified)", "growth inhibition": "99% (active)"},
      {"compound": "O=[N+]([O-])c1cnc(Sc2cncc[n+]2[O-])s1", "growth inhibition": "99% (active)"},
      {"compound": "O=C(C1=Cc2ccccc2OC1)N1CCN(c2cccc(Cl)c2)CC1", "growth inhibition": "97% (active)"},
      {"compound": "O=C1C=CC(=O)c2cc(Sc3ccccc3)c(=O)ccc21", "growth inhibition": "37%"},
      {"compound": "O=C(O)CCCCCCC(=O)CCl", "growth inhibition": "86% (active)"},
      {"compound": "CC(=O)NC1=C(Sc2ccc(C)cc2)C(=O)c2ccccc2C1=O", "growth inhibition": "99% (active)"},
      {"compound": "Cc1cc(O)c(C=NC(=S)C(N)=S)c(=O)o1", "growth inhibition": "42%"},
      {"compound": "Cc1cc(C)c(Cc2cc(C(C)(C)C)cc(C)c2O)cc1Cc1cc(C(C)(C)C)cc(C)c1O", "growth inhibition": "33%"},
      {"compound": "O=C(O)CCC/C(=N\\Nc1ccccc1)C(=O)O", "growth inhibition": "98% (active)"},
      {"compound": "Cc1cc(Oc2nc(Cl)nc(C(Cl)(Cl)Cl)c2Cl)cc(C)c1N(C)C", "note": "(tested in a mixture with another compound)", "growth inhibition": "-5%"},
      {"compound": "CC(NCCO)c1ccc2ccccc2c1", "note": "(stereo unspecified)", "growth inhibition": "8%"},
      {"compound": "[O-][n+]1ccc(Br)c(/C=C/c2ccccc2)c1", "growth inhibition": "79% (active)"},
      {"compound": "O=C(NCCNCCNCCNC(=O)c1cc(-c2ccccc2)nc2ccccc12)c1cc(-c2ccccc2)nc2ccccc12", "growth inhibition": "88% (active)"},
      {"compound": "CC(C)C(Sc1nc(-c2ccccc2)c(-c2ccccc2)[nH]1)C(=O)NN", "note": "(stereo unspecified)", "growth inhibition": "96% (active)"},
      {"compound": "O=C(CNc1cccc(Cl)c1)Nn1c(-c2ccccc2)nc2ccccc2c1=O", "growth inhibition": "86% (active)"},
      {"compound": "O=C(COc1ccc(Cl)c(Cl)c1)Nc1ccc[n+](Cc2ccc(Cl)c(Cl)c2)c1", "growth inhibition": "99% (active)"},
      {"compound": "CCOC(=O)c1cnccc1CC1(C#N)c2ccccc2C=CN1C(=O)c1ccccc1", "note": "(stereo unspecified)", "growth inhibition": "67%"},
      {"compound": "O=C1C(N2CCOCC2)=C(Cl)C(=O)c2ncccc21", "growth inhibition": "96% (active)"}
    ]},
    {"assay": "NCI Yeast Anticancer Drug Screen. Data for the mlh1 rad18 strain (AID 175)", "conditions": "S. cerevisiae mlh1 rad18 strain growth inhibition; at 50.0 µM; hits give high values", "procedure,_shortened": "as §1", "values": [
      {"compound": "COC(=O)/C=C/c1cccc[n+]1[O-]", "growth inhibition": "17.8%"},
      {"compound": "CN(C)CCCNc1c(C#N)[n+]([O-])c2cc(Cl)ccc2[n+]1[O-]", "growth inhibition": "68.8%"},
      {"compound": "Cc1c(N=Nc2ccc(Br)cc2)c(-c2ccccc2)nn1C(N)=S", "growth inhibition": "97.7% (active)"},
      {"compound": "COc1cc2c(c(OC)c1OC)-c1ccc(O)c(=O)cc1C(N=Cc1ccccc1)CC2", "note": "(stereo unspecified)", "growth inhibition": "18.8%"},
      {"compound": "CCC(C)SC1SCC2C(=O)N(C)C3(CC3C)C(=O)OCC(NC(=O)c3nc4ccccc4cc3O)C(=O)NC(C)C(=O)N(C)C1C(=O)N(C)C1(CC1C)C(=O)OCC(NC(=O)c1nc3ccccc3cc1O)C(=O)NC(C)C(=O)N2C", "note": "(stereo unspecified)", "growth inhibition": "89.8% (active)"},
      {"compound": "O=C(N/C(=C\\c1ccc2c(c1)OCO2)c1nc2ccccc2s1)c1ccccc1", "growth inhibition": "97.5% (active)"},
      {"compound": "CCCC/C=C1/CCC(CN(C)C)C1=O", "note": "(stereo unspecified)", "growth inhibition": "54.2%"},
      {"compound": "O=C(O)c1cc2c(cc1CC(Cc1ccc3c(c1)CCCC3)C(=O)O)CCCC2", "note": "(stereo unspecified)", "growth inhibition": "82.5% (active)"},
      {"compound": "CCNC(=O)COc1ccc(Cl)cc1Cl", "growth inhibition": "-27.4%"},
      {"compound": "Fc1ccc(OCCC(Cn2ccnc2)c2ccc(Cl)cc2Cl)cc1", "note": "(stereo unspecified)", "growth inhibition": "95.1% (active)"},
      {"compound": "Cc1ccc(NC(=O)/C(CC(=O)c2sc(Nc3ccc(Cl)c(Cl)c3)nc2C)=N\\Nc2ccc([N+](=O)[O-])cc2[N+](=O)[O-])c(C)c1", "growth inhibition": "96.8% (active)"},
      {"compound": "Oc1ccc(C/C=C/c2ccccc2)cc1O", "growth inhibition": "99.2% (active)"},
      {"compound": "CC(=O)OC1=CC2=CCC3C(CCC4(C)C(C(C)=O)CCC34)C2(C)CC1", "note": "(stereo unspecified)", "growth inhibition": "11.3%"},
      {"compound": "CCCCNc1ccc(-c2c(N)nc(N)nc2CC)cc1[N+](=O)[O-]", "growth inhibition": "62.8%"},
      {"compound": "ClCCOCCOc1c(Cl)cc(Cl)c(Cl)c1Cl", "growth inhibition": "71% (active)"},
      {"compound": "Cc1ccc(S(=O)(=O)C(=S)Sc2ccccc2)cc1", "growth inhibition": "79.8% (active)"},
      {"compound": "CCC(C)(C)c1ccc(OCCO)c([N+](=O)[O-])c1", "growth inhibition": "56.9%"},
      {"compound": "CCCCCCC(C)S(=O)(=O)c1ccc(C)cc1", "note": "(stereo unspecified)", "growth inhibition": "51.2%"},
      {"compound": "O=C1N(Cc2ccccc2)CC1(c1ccccc1)C1CCCCC1O", "note": "(stereo unspecified)", "growth inhibition": "4.1%"},
      {"compound": "COc1cc2c(oc(=O)c3cc(C)cc(OC)c32)c2c(C3OC(C)C(O)C(C)(O)C3O)ccc(O)c12", "note": "(stereo unspecified)", "growth inhibition": "88.8% (active)"},
      {"compound": "CCc1cc(C)cc(NC(=O)OC2CCCCC2C)c1", "note": "(stereo unspecified)", "growth inhibition": "90.4% (active)"},
      {"compound": "Cc1cc(Nc2ccc(N=Nc3ccc(O)c4ncccc34)cc2)nc(C)n1", "growth inhibition": "75.5% (active)"},
      {"compound": "Oc1ccc(C2SC(c3ccc(O)cc3)SC(c3ccc(O)cc3)S2)cc1", "note": "(stereo unspecified)", "growth inhibition": "98.8% (active)"},
      {"compound": "O=[N+]([O-])c1cnc(Sc2cncc[n+]2[O-])s1", "growth inhibition": "99.5% (active)"},
      {"compound": "O=C(C1=Cc2ccccc2OC1)N1CCN(c2cccc(Cl)c2)CC1", "growth inhibition": "71.2% (active)"},
      {"compound": "O=C1C=CC(=O)c2cc(Sc3ccccc3)c(=O)ccc21", "growth inhibition": "87% (active)"},
      {"compound": "O=C(O)CCCCCCC(=O)CCl", "growth inhibition": "72.9% (active)"},
      {"compound": "CC(=O)NC1=C(Sc2ccc(C)cc2)C(=O)c2ccccc2C1=O", "growth inhibition": "23.1%"},
      {"compound": "Cc1cc(O)c(C=NC(=S)C(N)=S)c(=O)o1", "growth inhibition": "-38%"},
      {"compound": "Cc1cc(C)c(Cc2cc(C(C)(C)C)cc(C)c2O)cc1Cc1cc(C(C)(C)C)cc(C)c1O", "growth inhibition": "71% (active)"},
      {"compound": "O=C(O)CCC/C(=N\\Nc1ccccc1)C(=O)O", "growth inhibition": "98.3% (active)"},
      {"compound": "Cc1cc(Oc2nc(Cl)nc(C(Cl)(Cl)Cl)c2Cl)cc(C)c1N(C)C", "note": "(tested in a mixture with another compound)", "growth inhibition": "95.7% (active)"},
      {"compound": "CC(NCCO)c1ccc2ccccc2c1", "note": "(stereo unspecified)", "growth inhibition": "-3.8%"},
      {"compound": "[O-][n+]1ccc(Br)c(/C=C/c2ccccc2)c1", "growth inhibition": "56.1%"},
      {"compound": "O=C(NCCNCCNCCNC(=O)c1cc(-c2ccccc2)nc2ccccc12)c1cc(-c2ccccc2)nc2ccccc12", "growth inhibition": "99% (active)"},
      {"compound": "CC(C)C(Sc1nc(-c2ccccc2)c(-c2ccccc2)[nH]1)C(=O)NN", "note": "(stereo unspecified)", "growth inhibition": "89.4% (active)"},
      {"compound": "O=C(CNc1cccc(Cl)c1)Nn1c(-c2ccccc2)nc2ccccc2c1=O", "growth inhibition": "96.7% (active)"},
      {"compound": "O=C(COc1ccc(Cl)c(Cl)c1)Nc1ccc[n+](Cc2ccc(Cl)c(Cl)c2)c1", "growth inhibition": "98.8% (active)"},
      {"compound": "CCOC(=O)c1cnccc1CC1(C#N)c2ccccc2C=CN1C(=O)c1ccccc1", "note": "(stereo unspecified)", "growth inhibition": "89.2% (active)"},
      {"compound": "O=C1C(N2CCOCC2)=C(Cl)C(=O)c2ncccc21", "growth inhibition": "89.3% (active)"}
    ]}
  ]
}
